Assay results taken from PubChem BioAssay AID1457 (National Center for Advancing Translational Sciences (NCATS), 2008).
In all, about 210,000 compounds went through this assay and about 730 (0.35%) were called active. About 1% were inconclusive and are not listed. For the sample, actives were picked, then their nearest neighbours and some compounds at random. A number with no mark means an inactive call. Calls follow the shape of the dose curve; as a rule, active = well fitted inhibition curve with a large enough effect; inconclusive = small, poorly fitted or top-dose-only effect; inactive = no such curve, though single readings can be large or run the other way.

Test: qHTS Assay for Identifying the Cell-Membrane Permeable IMPase Inhibitors: Potentiation with Lithium;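 also: IP1 builds up when IMPase is blocked and the TR-FRET signal falls; nearly all actives have a fitted effect of over 50% in size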;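 as to activity, negative = IMPase inhibition: plate controls were basal vehicle for no effect and high inhibitor control for full effect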
Conditions: CHO-M1 cells, IP1 TR-FRET (IP-One), carbachol + lithium; series mostly up to 59.4 µM; activity, negative = IMPase inhibition: at the top concentration
Description: NIH Chemical Genomics Center [NCGC]
NIH Molecular Libraries Probe Production centers Network [MLPCN]
Assay Submitter (PI): Wei Zheng
Lithium has been widely used for the treatment of bipolar disorder. But lithium has a narrow therapeutic index and it can cause side effects such as thirst, weight gain, tremor, polyuria and memory problems. Although the mechanism for lithium action in treatment of bipolar disorder is still not fully understood, inhibition of inositol monophosphatase (IMPase) and the subsequent depletion of the inositol pool in living cells have been implicated as the primary therapeutic benefit of lithium therapy. Therefore, a selective IMPase inhibitor with reduced side effects might be a good drug candidate to replace lithium for the treatment of bipolar disorder. Several IMPase inhibitors have been discovered previously. However, they are not suitable for therapeutic use because of their poor cell membrane penetrability or oral bioavailability; the development of new cell-permeable IMPase inhibitors is needed.
IMPase catalyzes the hydrolysis of inositol-1-phosphate (IP1) to release free inositol. Binding of an agonist to a Gq coupled GPCR results in the activation of PLC, which hydrolyzes the PIP2 to form inositol-1,4,5-trisphosphate (IP3) and diacyl glycerol (DAG). While DAG activates protein kinase C (PKC), IP3 triggers the elevation of intracellular free Ca2+. The IP3 is very rapidly inactivated by hydrolysis to IP2, IP1 and then inositol by a series of enzymes including IMPase. Free inositols are used for synthesis of PI and thus start another inositol cycle.
To identify new cell-permeable IMPase inhibitors, we developed a cell-based IMPase assay in which the cytosolic IP1 is measured by a time-resolved fluorescence resonance energy transfer (TR-FRET) assay. In this assay, an IP1 specific antibody is used to detect the labeled IP1 tracer. When the cell lysate contains the elevated IP1 due to the inhibition of IMPase, the TR-FRET between the labeled antibody and IP1 tracer is disrupted resulting in a reduction in the total signal. Since the TR-FRET is used, this cell-based assay is a homogenous assay without cell wash and medium change that is suitable for assay miniaturization and HTS. In this particular assay, a small amount of lithium is added to potentiate the response of weak activators.
NCGC Assay Protocol Summary:
A Chinese hamster ovary (CHO) cell line stably expressing the M1 receptor (CHO-M1) was obtained from ATCC and maintained in F-12 Kaighn's media (Invitrogen, Carlsbad, CA) supplemented with 10 % FBS, 100 units/ml penicillin, 100 ug/ml streptomycin and 250 ug/ml geneticin at 37C, 5% CO2 in a humidified atmosphere. Before the assay, aliquots of cells were frozen and stored at -135C. The assay was performed in 1536-well format. Data are reported for both the ratio of the two emission wavelengths, and also for the component 'donor' channel, Em2=620. […] AC50 values were determined from concentration-response data modeled with the standard Hill equation.
(1) Frozen CHO-M1 cells were thaw, washed once with fresh media and resuspended in F12K media containing 10% FBS, 100 units/ml penicillin and 100 ug/ml streptomycin. Cells were plated at 4ul/well (2000 cells) in white, tissue culture treated 1536-well plates, and then cultured at 37C, 5 % CO2 for 16 to 30 hours.
(2) Add 23 nl/well of compound in DMSO solution. The final titration for each compound was between 0.6 nM and 46 uM.
(4) Incubation at 37C, 5 % CO2 for 30 min.
(5) Add 1 ul/well of d2-conjugated IP1 (d2-IP1) and 1 ul/well of Eu+ cryptate conjugated anti-IP1 antibody (Eu+-Ab) prepared in the cell lysis buffer, both from the IP-One kit (Cisbio, MA).
(6) Incubate at room temperature for 10 minutes.
(7) Detect the assay plate (Ex = 320, Em1 =665 and Em2 620) in a ViewLux plate reader.
Potency is read from the fitted curve at half-maximal effect.

Row | Structure (SMILES) | activity, negative = IMPase inhibition | Potency
1 | Cc1cccc([C@H]2[C@@H]3C=CC[C@@H](C)[C@@H]3C(=O)N2Cc2ccccc2)c1 | 6.4% | –
2 | COc1ccc(-c2c(C)cc3oc(=O)cc(-c4ccccc4)c3c2C)cc1OC | 16.6% | –
3 | CCCCC/C=C\C/C=C\CCCCCCCCCC(=O)NCC(=O)O | 3.03% | –
4 | COc1ccc(-c2nc3cnc(OC)nc3n(Cc3ccc(F)cc3)c2=O)cc1 | – | 5.62 µM (active)
5 | COc1cc(OC)c2c(-c3cccc(-c4cccc(N)c4)c3)cc(=O)oc2c1 | 16.6% | –
6 | CN(c1nc2ccccc2n2c(-c3ccco3)nnc12)S(=O)(=O)c1ccccc1 | – | 7.94 µM (active)
7 | Cc1ccc(-c2cc(C(=O)NCc3cn(C)nc3C)c3cc(Br)ccc3n2)cc1 | -14.7% | –
8 | c1ccc2sc(SCCSc3nc4ccccc4s3)nc2c1 | -2.64% | –
9 | O=C1OCCN1C(=O)[C@H]1[C@H](c2ccc(F)cc2)C(c2ccccc2)=NN1c1ccc(Br)cc1 | 0.301% | –
10 | CCC(C)[C@@H](N)C(=O)O (some centres not stated) | -2.45% | –
11 | OC[C@H]1O[C@@H](n2cnc3c(NC4CCCC4)ncnc32)[C@H](O)[C@H]1O | 22.1% | –
12 | CCCCC/C=C\C[C@H](O)/C=C/C=C/C=C/[C@@H](O)CCCC(=O)O | 12.9% | –
13 | CCCCC/C=C\C/C=C\C/C=C\CCCCC(=O)NCC(=O)O | 4.54% | –
14 | COc1ccc(-c2nc3cnc(N(C)C)nc3n(Cc3cccs3)c2=O)cc1 | 1.78% | –
15 | COc1ccc(CC(=O)Nc2ccc(C(=O)NC(C)(C)C)cc2)cc1 | -3.58% | –
16 | C/C=C(\C)C(=O)OC1C(OC(=O)C2(C)OC2C)c2cc3ccc(=O)oc3cc2OC1(C)C (configuration not stated) | 4.87% | –
17 | C=CCNC(=O)CSc1nc2sc(C)c(C)c2c(=O)[nH]1 | 1.14% | –
18 | C=CCC1CCC(=O)N2CCCC12 (configuration not stated) | – | inactive
19 | COc1cccc(Cn2c(=O)c(-c3ccccc3)nc3cnc(OC)nc32)c1 | 24.5% | –
20 | COc1cccc([C@@H]2Oc3ccc(Br)cc3C(=O)[C@H]2OC(=O)NCCc2ccc(OC)c(OC)c2)c1 | 10.1% | –
21 | COc1cccc(CC(=O)N2CCc3nc(COc4ccccc4)c4c(c3C2)CO[C@@H](C)C4)c1 | 8.35% | –
22 | OC[C@H]1O[C@@H](n2cnc3c(N[C@H]4CC5CCC4C5)ncnc32)[C@H](O)[C@@H]1O (some centres not stated) | -8.88% | –
23 | O=C1C(=O)N(CCN2CCOCC2)C(c2ccccn2)/C1=C(/O)c1ccc(Cl)cc1 (configuration not stated) | – | inactive
24 | CC[C@H](C)[C@@H](NC(=O)O[C@@H]1C(=O)c2cc(OC)ccc2O[C@H]1c1cccc(OC)c1)C(=O)OC | 18.9% | –

Row | Structure (SMILES) | activity, negative = IMPase inhibition | Potency
25 | COc1ccc2c(c1)O[C@@H](c1ccc3c(c1)OCO3)[C@H](OC(=O)NCCc1ccc(OC)c(OC)c1)C2=O | -14.2% | –
26 | Cc1cc(C)c(C#N)c(SCC(=O)Nc2ccccc2)n1 | -12.8% | –
27 | COC(=O)CSc1nc(C2CC2)nc2ccccc12 | 3.22% [at 38.3 µM] | –
28 | COc1ccc(-c2nc3cnc(Oc4ccccc4)nc3n(Cc3cccs3)c2=O)cc1 | – | 8.91 µM (active)
29 | Cc1ccc2cc(C#N)c(SCC(=O)NCC3CCCO3)nc2c1C (configuration not stated) | -16.1% [at 38.3 µM] | –
30 | C[C@H]1Cc2c(COc3ccccc3)nc3c(c2CO1)CN(C(=O)NCc1ccco1)CC3 | -2.19% | –
31 | COCCCN1C(=O)C(=O)/C(=C(/O)c2ccc3c(c2)CC(C)O3)C1c1cccnc1 (configuration not stated) | – | 8.91 µM (active)
32 | Cc1ccc(-c2cccc([C@H]3[C@@H]4C=CC[C@@H](C)[C@@H]4C(=O)N3Cc3ccccc3)c2)cc1 | 10% | –
33 | COc1ccccc1C1/C(=C(/O)c2ccc(OC(C)C)cc2)C(=O)C(=O)N1c1cc(C)on1 (configuration not stated) | 6.7% [at 38.3 µM] | –
34 | Cc1cc(NCc2ccco2)n2c(nc3ccccc32)c1C#N | 20.5% [at 38.3 µM] | –
35 | COC(=O)C1=C(C(=O)OC)[C@@H]2N(C)c3ccccc3[C@@]23C[C@@H](C(=O)OC)N(S(=O)(=O)c2cccs2)C3=N1 | 8.96% | –
36 | Cc1ccc2nc(-c3ccccn3)cc(C(=O)Nc3ccc4c(c3)OCO4)c2c1 | 4.54% | –
37 | CCOC(=O)c1c(C)[nH]c(=S)c(C#N)c1-c1ccccc1 | – | 12.6 µM (active)
38 | CC(C)=CCN1CCC2(CCc3ccccc32)CC1 | -23.8% | –
39 | CC(C)[C@@H]1NC(=O)[C@H](Cc2ccccc2)NC(=O)[C@@H](CC(=O)O)NC(=O)CNC(=O)[C@H](CCCNC(=N)N)NC1=O | 7.05% | –
40 | CCOC(=O)c1ccc(NC2Nc3cc(C)nn3S2)cc1 (configuration not stated) | – | 10 µM (active)
41 | Cc1cn(C2OC[C@@H](O)[C@@H]2CO)c(=O)[nH]c1=O (some centres not stated) | 31% | –
42 | O=C1c2cccc3cccc(c23)C(=O)N1CCCCCc1n[nH]c(=S)o1 | -2.87% | –
43 | COc1ccc(/C=C2\NC(=O)[C@@H]3Cc4ccccc4CN3C2=O)cc1 | 12.7% | –
44 | Cc1cc2oc(=O)cc(-c3ccccc3)c2c(C)c1-c1ccc(OC(F)(F)F)cc1 | 13.7% | –
45 | Cc1ccc2nc(-c3ccncc3)cc(C(=O)Nc3ccc(OC(F)F)cc3)c2c1 | 16.8% | –
46 | CCc1ccc(NC2Nc3cc(C)nn3S2)cc1 (configuration not stated) | -0.821% | –
47 | COC(=O)C(C(=O)OC)[C@@H](NC=O)c1ccccc1 | 8.25% | –
